Results: PubChem BioAssay AID485273 (Sanford-Burnham Center for Chemical Genomics, 2010)
About 1,500 (0.45%) of roughly 330,000 compounds were called active. The list comes from a sample in which actives are over-represented; it also holds similar structures and randomly drawn compounds. A number with no mark means an inactive call. No stated cut-off is given here; in the data, active means inhibition above about 45% (passing the limit was not always enough); inconclusive means no clear call, values can overlap the other calls.

target: Ubiquitin-conjugating enzyme E2 N (Homo sapiens) (UniProt P61088); test: UBC13 polyubiquitin chain formation inhibitors, primary screen, biochemical, TR-FRET, uHTS (AID 485273); details: at 20 µM, hits give high values
Sequence (P61088 whole entry, looked up): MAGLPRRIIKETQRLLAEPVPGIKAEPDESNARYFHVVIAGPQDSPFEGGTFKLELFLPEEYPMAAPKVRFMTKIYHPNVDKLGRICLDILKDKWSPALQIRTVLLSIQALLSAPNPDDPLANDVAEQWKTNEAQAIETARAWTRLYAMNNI

Structure (SMILES) | inhibition
CC(C)CC1(C(=O)NCc2ccccn2)C=CCN1C(=O)c1ccccc1 (centres undefined) | 13%
Cc1cccc(-n2cnc(C(=O)Nc3cccnc3)c2)n1 | -3.6%
CCCC[C@@H]1CN=C(N)N1CCCC | -4.4%
Cc1ccc(N2C(=O)N3[C@@H]4c5ccccc5OC[C@@H]4[C@@H](c4ccccc4)[C@@]3(C)C2=O)cc1 | 6.8%
COC(=O)c1ccc(CNC(=O)c2ccc3oc(C(C)C)nc3c2)cc1 | -8.3%
C#CCOCCOCCOCCNc1nc(N2CCN(C(=O)Cn3cc(CCCCN)nn3)CC2)nc(N2CCN(C(=O)[C@H](CCCCN)n3cc(CCC(=O)O)nn3)CC2)n1 | 3.6%
O=C(Nc1ccon1)c1nc[nH]c1C(=O)NCc1ccccc1 | -4.8%
C/C(=N\NC(=O)OC(C)(C)C)c1ccc[nH]1 | 0.6%
CCOc1ccc(C(C(=O)NC2CCCC2)N(C(=O)c2snc(C(N)=O)c2N)C2CCCC2)cc1 (centres undefined) | 5.2%
CC(=O)c1cccc(NC(=O)C2CCCN2S(=O)(=O)c2cccc3nsnc23)c1 (centres undefined) | -4.7%
OCCn1c(-c2ccccc2)csc1=Nc1ccccc1 | -10.7%
O=C(CSc1nnc(C2CC2)n1Cc1ccccc1)Nc1cccnc1Cl | -7.4%
CC(=O)Nc1cccc(NC(=O)c2ccc3c(c2)CCN3S(C)(=O)=O)c1 | -2.7%
O=C(CN1CCN(c2ccc(F)cc2)CC1)Nc1cccc(C(F)(F)F)c1 | -4.5%
O=S(=O)(c1ccc(NC(=S)NN=C(C2CC2)C2CC2)cc1)N1CCOCC1 | 45.9% (active)
O=C(NCCc1ccc(F)cc1)c1ccc2nccnc2c1 | -9.4%
CCOC(=O)c1c(S(=O)(=O)Nc2cccc(Cl)c2)c(C)n(C)c1C | -2.9%
COc1cccc(-c2ccc(SCC(=O)N3CCN(c4ccccc4)CC3)nn2)c1 | -10.5%
COc1ccc(C(=O)Nc2ccc(-n3nncc3C(C)(C)C)cc2)cc1 | -4.8%
CN(C(=O)CSc1nnc(-c2ccc(C(C)(C)C)cc2)n1C)C1CCS(=O)(=O)C1 (centres undefined) | -4.3%
CCN1C(=NCC(C)C)N[C@@H](CCc2ccccc2)[C@H](C(=O)NCC(C)C)[C@H]1C | 15.8%
Cc1ccc(NC(=O)c2cnc(SCC(=O)NCC3CCCO3)n(C)c2=O)cc1 (centres undefined) | 93.1% (active)
Cc1cccc2c(=O)n3c(nc12)CCCCC3 | 6.4%

Structure (SMILES) | inhibition
CCOCCCNC(=O)c1cn(CC(C)C)c(=O)c2c1c1ccccc1n2C | 51.1% (active)
O=C(CCN1C(=O)C2CCCCC2C1=O)Nc1ccc(OC(F)F)cc1 (centres undefined) | 1.3%
CCCN1CCN(C(=O)CCCNC(=O)c2ccc(Cl)cc2)CC1 | -6.8%
Cc1ccc(C)c(NC(=O)C(c2ccccc2)N2CCN(CC(=O)NC3CC3)CC2)c1 (centres undefined) | 2.6%
COc1ccc(C(F)(F)F)cc1N/C=C\c1nnnn1-c1ccc(C)cc1 | 4.1%
CNC(=S)NNC(=O)c1ccc(N(C)C)cc1 | -10.9%
Cc1cccc(CNS(=O)(=O)c2ccc(-c3cnc(C4CC4)o3)cc2)c1 | -0.4%
O=C(c1ccccc1)N1CCN(C(=O)c2cc3nc(-c4ccccc4)cc(C(F)(F)F)n3n2)CC1 | 2.2%
CCn1c(SCC(=O)NCC2CCCO2)nc2ccccc21 (centres undefined) | 5.4%
CN(C)c1ccnc2sc3c(=O)n(Cc4ccccc4)cnc3c12 | 48% (active)
CCOC(=O)c1ccc(NC(=O)c2nc[nH]c2C(=O)NCc2ccccc2)cc1 | 65% (active)
COc1ccc(N2CCN(C(=O)CNC(=O)c3ccc(C(C)(C)C)cc3)CC2)cc1 | 12.3%
CCCCOCCCNC(=O)c1ccccc1OCC | 1.4%
O=C(Nc1cccc([N+](=O)[O-])c1)Nn1cnnc1 | -5.5%
COc1ccc(C(CNC(=O)c2cccc(NS(=O)(=O)c3ccc(C)c(F)c3)c2)N2CCCC2)cc1 (centres undefined) | 55.5% (active)
Cc1ccccc1CCNC(=O)C1CCC(=O)N(Cc2ccc(Cl)cc2)C1 (centres undefined) | 1.4%
CCN(CC)C(=O)CC(c1ccc2c(c1)OCO2)c1c(OC)cc(OC)c2c(-c3ccccc3)cc(=O)oc12 (centres undefined) | 8.8%
CC(C)c1ccccc1OCC(O)CN(CC(O)COc1cccc2ccccc12)C(C)C (centres undefined) | 10.8%
CC[C@@H](C)[C@@H]1CN([C@@H](C)CN2CCC[C@H]2CN2C(N)=NC[C@H]2C(C)C)C(=N)N1CCc1ccc(Cl)c(Cl)c1 | 50.1% (active)
O=c1cc(CO)oc(C(Nc2cccc(C(F)(F)F)c2)c2ccccn2)c1O (centres undefined) | 97.1% (active)
CCN(CC)S(=O)(=O)c1cc(C(=O)Nc2ccccn2)ccc1C | -8.9%
CCOc1ccc(N(C(=O)c2snc(C(N)=O)c2N)C(C(=O)NCC2CCCO2)c2c[nH]c3ccccc23)cc1 (centres undefined) | 89.4% (active)
COc1ccc(-c2nnc3ccc(SCc4ccccc4)nn23)cc1 | 49.1% (active)

Structure (SMILES) | inhibition
C#CCOCCOCCOCCNc1nc(N2CCN(C(=O)CCCCCCCCCCNC(=O)Cn3cc(CCCCCN)nn3)CC2)nc(N2CCN(C(=O)CCCCCCCCCCNC(=O)[C@H](CO)n3cc(CCCSC)nn3)CC2)n1 | 128% (active)
Cc1c(C(=O)Nc2ccccc2)sc2nc3n(c(=O)c12)CCCCC3 | -3%
CCCS(=O)(=O)Nc1c(C(=O)O)[nH]c2ccccc12 | 8.6%
Oc1ccccc1-c1cc(-c2ccc(Cl)cc2)n[nH]1 | 14.2%
CCOC(=O)c1ccccc1NC(=O)COC(=O)C(Cc1c[nH]c2ccccc12)NC(C)=O (centres undefined) | 3.4%
Cc1cc(C)c(S(=O)(=O)c2ccccc2)c(OC(=O)c2c(F)cccc2Cl)n1 | 2.7%
CCn1c(SCc2cc(=O)n3ccsc3n2)nc2ccccc21 | 3%
CC(C)NC(=O)C(c1ccc(F)cc1)N(C(=O)CCC(=O)Nc1ccccn1)c1ccccc1F (centres undefined) | 2.6%
CCOC(=O)N1CCN(C(=O)Cc2ccc(-n3c(=S)[nH]c4ccccc4c3=O)cc2)CC1 | 46.3% (active)
COc1cc(C(C(=O)NC2CCCC2)N(Cc2ccccc2)C(=O)c2snc(C(N)=O)c2N)ccc1O (centres undefined) | 13.8%
CCCc1cc(=O)[nH]c2nnc(SCC(=O)Nc3nnc(SCC)s3)n12 | -15.5%
COc1cc2c(cc1OC)CN(C(C)C(=O)Nc1cccc(S(=O)(=O)N3CCOCC3)c1)CC2 (centres undefined) | -1.1%
COc1cccc(Cn2cnc3c([N+](=O)[O-])c(C)c(C)cc32)c1 | 60.4% (active)
C=CCn1c(Oc2ccc(C(=O)OC)cc2)nc2c1c(=O)n(C)c(=O)n2C | -13%
c1ccc(-c2ccc(OCCN3CCOCC3)cc2)cc1 | 7.7%
Cc1cc2oc3ccc(NCCC4CCCN4C)cc3c(=O)c2cc1C (centres undefined) | 33.1%
CCOC(=O)C1CCN(Cc2coc3ccc(Cl)cc3c2=O)CC1 | -15.5%
COc1ccc(S(=O)(=O)NNC(=O)Nc2ccc(C)cc2)c(OC)c1 | -8.1%
O=S(=O)(c1ccccc1)N1CN(Cc2ccc(F)cc2)c2nc3ccccc3nc21 | -1.4%
COC(=O)/C(=C1\Oc2ccc(C(C)(C)C)cc2S1)C(F)(F)F | -10.5%
CCN(CC)S(=O)(=O)c1ccc2[nH]c(=O)cc(C(=O)N(C)C3CCS(=O)(=O)C3)c2c1 (centres undefined) | -6.2%
CCCCCCCCCCOC(=O)Cn1c(COc2cccc(OC)c2)[n+](C)c2ccccc21 | 58.1% (active)
COc1ccccc1C(=O)NC(CCSC)C(=O)NNC(=O)c1csc(N2CCOCC2)n1 (centres undefined) | 4.2%

Structure (SMILES) | inhibition
O=C(NNC(=O)c1ccc(Cl)nc1)c1ccc(Br)cc1 | 6.7%
Cn1c(CCC(=O)OCC(=O)NCc2ccccc2Cl)nc(=O)c2ccccc21 | 2.8%
O=C(NCc1csc(-c2cccs2)n1)C1CC1 | -1.3%
FC(F)Oc1ccccc1C1CC(c2ccc(Br)s2)Nc2ncnn21 (centres undefined) | -2.2%
CSCCC(NC(=O)c1ccc(Cl)cc1Cl)C(=O)NNC(=O)c1csc(N2CCOCC2)n1 (centres undefined) | 58.4% (active)
CC(=O)NCCNC(=O)c1cc(-c2cccc3ccccc23)nc2ccccc12 | 8.4%
CCOc1ccc(N(CC(=O)NCCc2ccc(OC)cc2)S(C)(=O)=O)cc1 | 3.8%
O=C(COC(=O)Cn1cnc2ccccc2c1=O)NCc1ccccc1Cl | 45.4% (active)
COC(=O)c1cc(N2CCNCC2)nc2ccccc12 | 17.5%
CCNC(=O)CCc1nc(-c2ccc(C)cc2)no1 | 0.3%
COc1ccc(C(CNC(=O)c2cccc(S(=O)(=O)Nc3ccccc3Cl)c2)N2CCOCC2)cc1 (centres undefined) | 2.8%
CC(C)(C)NC(=O)C(c1ccc(Cl)cc1)N(CCO)C(=O)c1snc(C(N)=O)c1N (centres undefined) | 5.2%
COc1ccc(NC(=O)c2sc3nc(C)nc(N4CCN(c5ccccn5)CC4)c3c2C)c(OC)c1 | 5.6%
Cc1cc([N+](=O)[O-])c(NC2CCCCC2)c([N+](=O)[O-])c1 | -28.1%
CCCCCn1c(=O)c(C(=O)OCC)c(Cl)c2ccccc21 | 5.7%
CN(C)CC(O)COc1ccc(C(C)(C)c2ccc(OCC(O)CN(C)C)cc2)cc1 (centres undefined) | 59.2% (active)
Cc1cccc(N2CCN(C(C)C(=O)N3CCc4ccccc43)CC2)c1C (centres undefined) | -1.5%
Cn1c(=O)c2c(-c3cccc(Br)c3)c(C#N)c(N)nc2n(C)c1=O | -5.6%
CC(C)(C)CN1C(=O)C(=O)NC[C@H]1Cc1cccc2ccccc12 | 4%
CCOC(=O)c1ccc(NC(=O)CCn2c(=O)oc3ccccc32)cc1 | 4.5%
